Test results as given in PubChem BioAssay AID1159580 (chemical genetic matrix, 2015).
Screen size: about 5,500 compounds; about 2,000 (36%) were called active. About 18% were inconclusive and are not listed. Cut-off read from the data, not from the text of the source: active = normalized growth mostly below about 0.91 (no sharp cut-off); inconclusive = no clear call, values can overlap the other calls; inactive = mostly above about 0.92. This is one part of the list.

Experiment: chemical genetic growth profiling, strain panel (AID 1159580);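 note: tested at 20 µM; growth read once vehicle control cultures reached saturation at 30 °C; 1 = growth at the plate median or of vehicle wells; lower values mean less growth of the strain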
Details: growth OD
[1] = S. cerevisiae deletion strains, locus YDL101C, strain DUN1, stronger effect = lower value
[2] = S. cerevisiae deletion strains, locus YHR030C, strain SLT2, stronger effect = lower value

Measured: normalized growth

CC(=O)N/C(=C/c1ccc2c(c1)OCO2)C(=O)O
inactive: S. cerevisiae deletion strains, locus YAL013W, strain DEP1, stronger effect = lower value 1.01 | S. cerevisiae deletion strains, locus YBR229C, strain ROT2, stronger effect = lower value 1 | S. cerevisiae deletion strains, locus YCL061C, strain MRC1, stronger effect = lower value 1.02 | [1] 1 | S. cerevisiae deletion strains, locus YDR150W, strain NUM1, stronger effect = lower value 0.915 | S. cerevisiae deletion strains, locus YEL061C, strain CIN8, stronger effect = lower value 1.02 | S. cerevisiae deletion strains, locus YGR078C, strain PAC10, stronger effect = lower value 1 | S. cerevisiae deletion strains, locus YGR229C, strain SMI1, stronger effect = lower value 1.02 | [2] 1.06 | S. cerevisiae deletion strains, locus YHR087W, strain rtc3, stronger effect = lower value 1 | S. cerevisiae deletion strains, locus YJL187C, strain SWE1, stronger effect = lower value 1.01 | S. cerevisiae deletion strains, locus YJR043C, strain POL32, stronger effect = lower value 1.01 | S. cerevisiae deletion strains, locus YJR075W, strain HOC1, stronger effect = lower value 1.02 | S. cerevisiae deletion strains, locus YKL190W, strain CNB1, stronger effect = lower value 1.01 | S. cerevisiae deletion strains, locus YLR039C, strain RIC1, stronger effect = lower value 1.07 | S. cerevisiae deletion strains, locus YLR058C, strain SHM2 (second series), stronger effect = lower value 1.01 | S. cerevisiae deletion strains, locus YLR085C, strain ARP6, stronger effect = lower value 1.02 | S. cerevisiae deletion strains, locus YLR262C, strain YPT6, stronger effect = lower value 1.07 | S. cerevisiae deletion strains, locus YML094W, strain GIM5, stronger effect = lower value 1.01 | S. cerevisiae deletion strains, locus YMR219W, strain ESC1, stronger effect = lower value 1 | S. cerevisiae deletion strains, locus YMR263W, strain SAP30, stronger effect = lower value 1.01 | S. cerevisiae deletion strains, locus YNL153C, strain GIM3, stronger effect = lower value 1.01 | S. cerevisiae deletion strains, locus YNL298W, strain CLA4 (second series), stronger effect = lower value 1.01 | S. cerevisiae deletion strains, locus YNL322C, strain KRE1, stronger effect = lower value 1 | S. cerevisiae deletion strains, locus YNR030W, strain Alg12, stronger effect = lower value 1.01 | S. cerevisiae deletion strains, locus YOL006C, strain TOP1, stronger effect = lower value 1.04 | S. cerevisiae deletion strains, locus YPL055C, strain LGE1, stronger effect = lower value 0.87 | S. cerevisiae deletion strains, locus YPL241C, strain CIN2, stronger effect = lower value 1 | S. cerevisiae deletion strains, locus YPR135W, strain CTF4, stronger effect = lower value 0.998 | S. cerevisiae strains, strain wild type, stronger effect = lower value 1.02

CSc1ccc(/C=C(\C)[N+](=O)[O-])cc1
active: S. cerevisiae deletion strains, locus YAR019C, strain CDC15, stronger effect = lower value 0.0932 | S. cerevisiae deletion strains, locus YBL105C, strain PKC1, stronger effect = lower value 0.0831 | S. cerevisiae deletion strains, locus YBR135W, strain CKS1, stronger effect = lower value 0.0817 | S. cerevisiae deletion strains, locus YBR136W, strain MEC1, stronger effect = lower value 0.0817 | S. cerevisiae deletion strains, locus YBR160W, strain CDC28, stronger effect = lower value 0.0827 | S. cerevisiae deletion strains, locus YDL017W, strain CDC7, stronger effect = lower value 0.0813 | S. cerevisiae deletion strains, locus YDL028C, strain MPS1, stronger effect = lower value 0.0841 | [1] 0.1 | S. cerevisiae deletion strains, locus YDL108W, strain KIN28, stronger effect = lower value 0.0841 | S. cerevisiae deletion strains, locus YDL214C, strain PRR2, stronger effect = lower value 0.0925 | S. cerevisiae deletion strains, locus YDR052C, strain DBF4, stronger effect = lower value 0.103 | S. cerevisiae deletion strains, locus YDR054C, strain cdc34, stronger effect = lower value 0.0952 | S. cerevisiae deletion strains, locus YDR226W, strain ADK1, stronger effect = lower value 0.09 | S. cerevisiae deletion strains, locus YDR477W, strain SNF1, stronger effect = lower value 0.104 | S. cerevisiae deletion strains, locus YER123W, strain YCK3, stronger effect = lower value 0.0983 | S. cerevisiae deletion strains, locus YER133W, strain GLC7, stronger effect = lower value 0.0958 | S. cerevisiae deletion strains, locus YFL009W, strain cdc4, stronger effect = lower value 0.0931 | S. cerevisiae deletion strains, locus YFL029C, strain CAK1, stronger effect = lower value 0.0921 | S. cerevisiae deletion strains, locus YFR003C, strain YPI1, stronger effect = lower value 0.0893 | S. cerevisiae deletion strains, locus YFR019W, strain FAB1, stronger effect = lower value 0.092 | S. cerevisiae deletion strains, locus YFR028C, strain CDC14, stronger effect = lower value 0.0831 | S. cerevisiae deletion strains, locus YGR040W, strain KSS1, stronger effect = lower value 0.103 | S. cerevisiae deletion strains, locus YGR052W, strain FMP48, stronger effect = lower value 0.138 | S. cerevisiae deletion strains, locus YGR092W, strain DBF2, stronger effect = lower value 0.105 | [2] 0.132 | S. cerevisiae deletion strains, locus YHR079C, strain IRE1, stronger effect = lower value 0.122 | S. cerevisiae deletion strains, locus YHR082C, strain KSP1, stronger effect = lower value 0.141 | S. cerevisiae deletion strains, locus YHR205W, strain SCH9, stronger effect = lower value 0.00725 | S. cerevisiae deletion strains, locus YIL147C, strain SLN1, stronger effect = lower value 0.0876 | S. cerevisiae deletion strains, locus YJL095W, strain BCK1, stronger effect = lower value 0.142 | S. cerevisiae deletion strains, locus YJL157C, strain FAR1, stronger effect = lower value 0.084 | S. cerevisiae deletion strains, locus YJR016C, strain ILV3, stronger effect = lower value 0.0861 | S. cerevisiae deletion strains, locus YJR066W, strain TOR1 (second series), stronger effect = lower value 0.0953 | S. cerevisiae deletion strains, locus YJR066W, strain TOR1, stronger effect = lower value 0.158 | S. cerevisiae deletion strains, locus YKL048C, strain ELM1, stronger effect = lower value 0.106 | S. cerevisiae deletion strains, locus YKL067W, strain YNK1, stronger effect = lower value 0.0912 | S. cerevisiae deletion strains, locus YKL101W, strain HSL1, stronger effect = lower value 0.103 | S. cerevisiae deletion strains, locus YKL193C, strain SDS22, stronger effect = lower value 0.0867 | S. cerevisiae deletion strains, locus YKL203C, strain TOR2, stronger effect = lower value 0.115 | S. cerevisiae deletion strains, locus YLR113W, strain HOG1, stronger effect = lower value 0.176 | S. cerevisiae deletion strains, locus YLR133W, strain CKI1, stronger effect = lower value 0.0883 | S. cerevisiae deletion strains, locus YLR403W, strain SFP1, stronger effect = lower value -0.00294 | S. cerevisiae deletion strains, locus YML070W, strain DAK1, stronger effect = lower value 0.0932 | S. cerevisiae deletion strains, locus YMR001C, strain CDC5, stronger effect = lower value 0.0857 | S. cerevisiae deletion strains, locus YMR205C, strain PFK2 (second series), stronger effect = lower value 0.0912 | S. cerevisiae deletion strains, locus YMR277W, strain FCP1, stronger effect = lower value 0.0923 | S. cerevisiae deletion strains, locus YNL006W, strain LST8, stronger effect = lower value 0.088 | S. cerevisiae deletion strains, locus YNL020C, strain ARK1, stronger effect = lower value 0.0937 | S. cerevisiae deletion strains, locus YNL161W, strain CBK1, stronger effect = lower value 0.0836 | S. cerevisiae deletion strains, locus YNL183C, strain NPR1, stronger effect = lower value 0.129 | S. cerevisiae deletion strains, locus YNL207W, strain RIO2, stronger effect = lower value 0.0937 | S. cerevisiae deletion strains, locus YNL222W, strain SSU72, stronger effect = lower value 0.0888 | S. cerevisiae deletion strains, locus YNL307C, strain MCK1 (second series), stronger effect = lower value 0.103 | S. cerevisiae deletion strains, locus YOL078W, strain AVO1, stronger effect = lower value 0.0847 | S. cerevisiae deletion strains, locus YOL136C, strain PFK27, stronger effect = lower value 0.0905 | S. cerevisiae deletion strains, locus YOR061W, strain CKA2, stronger effect = lower value 0.0875 | S. cerevisiae deletion strains, locus YOR119C, strain RIO1, stronger effect = lower value 0.109 | S. cerevisiae deletion strains, locus YOR231W, strain MKK1, stronger effect = lower value 0.137 | S. cerevisiae deletion strains, locus YOR329C, strain SCD5, stronger effect = lower value 0.0819 | S. cerevisiae deletion strains, locus YPL031C, strain PHO85, stronger effect = lower value 0.11 | S. cerevisiae deletion strains, locus YPL153C, strain RAD53, stronger effect = lower value 0.112 | S. cerevisiae deletion strains, locus YPL204W, strain HRR25, stronger effect = lower value 0.0976 | S. cerevisiae deletion strains, locus YPL209C, strain IPL1, stronger effect = lower value 0.0829 | S. cerevisiae deletion strains, locus YPL256C, strain CLN2, stronger effect = lower value 0.156 | S. cerevisiae deletion strains, locus YPR025C, strain CCL1, stronger effect = lower value 0.0822 | S. cerevisiae deletion strains, locus YPR106W, strain ISR1, stronger effect = lower value 0.0856 | S. cerevisiae deletion strains, locus YPR111W, strain DBF20, stronger effect = lower value 0.188 | S. cerevisiae deletion strains, strain NNK1, stronger effect = lower value 0.0909 | S. cerevisiae deletion strains, strain TSCII, stronger effect = lower value 0.0882
